# Source: the supplement of paper PMC4466140
# What was measured:
# Experiment in all cases: SPOT peptide array binding signal intensity (averaged, normalized) (arbitrary units (background-subtracted, floor 0; scale differs between SH3 domains)); higher = stronger binding of the SH3 domain to the peptide
# [1] = molecular target: AgAbp1
# How it was run: (§1)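 Detection of bound protein relied on anti-GST antibody, an HRP anti-mouse secondary and luminol, with imaging and quantification in Genespotter. The bound protein was GST-fused SH3 domains from four yeast species, incubated at 10 μg/ml overnight at 4°C in TBS-based blocking buffer on cellulose membranes carrying synthetic 15-mer peptides with cysteines replaced by serines. Binding signal is normalized, background-subtracted spot intensity averaged over replicates, in arbitrary units that differ between domains.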
# [2] = molecular target: AgBbc1
# How it was run: as §1
# [3] = molecular target: AgBem1-D1
# How it was run: as §1
# [4] = molecular target: AgBzz1-D1
# How it was run: as §1
# [5] = molecular target: AgBzz1-D2
# How it was run: as §1
# [6] = molecular target: AgCyk3
# How it was run: as §1
# [7] = molecular target: AgFus1
# How it was run: as §1
# [8] = molecular target: AgHof1
# How it was run: as §1
# [9] = molecular target: AgHse1
# How it was run: as §1
# [10] = molecular target: AgLsb1
# How it was run: as §1
# [11] = molecular target: AgLsb4
# How it was run: as §1
# [12] = molecular target: AgMyo5
# How it was run: as §1
# [13] = molecular target: AgNbp2
# How it was run: as §1
# [14] = molecular target: AgRvs167
# How it was run: as §1
# [15] = molecular target: AgSho1
# How it was run: as §1
# [16] = molecular target: AgSla1-D1-D2
# How it was run: as §1
# [17] = molecular target: AgSla1-D3
# How it was run: as §1
# [18] = molecular target: CaAbp1-D1
# How it was run: as §1
# [19] = molecular target: CaAbp1-D2
# How it was run: as §1
# [20] = molecular target: CaBbc1
# How it was run: as §1
# [21] = molecular target: CaBem1-D1
# How it was run: as §1
# [22] = molecular target: CaBzz1-D1
# How it was run: as §1
# [23] = molecular target: CaBzz1-D2
# How it was run: as §1
# [24] = molecular target: CaCyk3
# How it was run: as §1
# [25] = molecular target: CaFus1
# How it was run: as §1
# [26] = molecular target: CaHof1
# How it was run: as §1
# [27] = molecular target: CaHse1
# How it was run: as §1
# [28] = molecular target: CaLsb1
# How it was run: as §1
# [29] = molecular target: CaLsb4
# How it was run: as §1
# [30] = molecular target: CaMyo5
# How it was run: as §1
# [31] = molecular target: CaNbp2
# How it was run: as §1
# [32] = molecular target: CaRvs167
# How it was run: as §1
# [33] = molecular target: CaRvs167-3
# How it was run: as §1
# [34] = molecular target: CaSho1
# How it was run: as §1
# [35] = molecular target: CaSla1-D1-D2
# How it was run: as §1
# [36] = molecular target: CaSla1-D3
# How it was run: as §1
# [37] = molecular target: ScAbp1
# How it was run: as §1
# [38] = molecular target: ScBbc1
# How it was run: as §1
# [39] = molecular target: ScBem1-D1
# How it was run: as §1
# [40] = molecular target: ScBzz1-D1
# How it was run: as §1
# [41] = molecular target: ScBzz1-D2
# How it was run: as §1
# [42] = molecular target: ScCyk3
# How it was run: as §1
# [43] = molecular target: ScFus1
# How it was run: as §1
# [44] = molecular target: ScHof1
# How it was run: as §1
# [45] = molecular target: ScHse1
# How it was run: as §1
# [46] = molecular target: ScLsb1
# How it was run: as §1
# [47] = molecular target: ScLsb2
# How it was run: as §1
# [48] = molecular target: ScLsb3
# How it was run: as §1
# [49] = molecular target: ScLsb4
# How it was run: as §1
# [50] = molecular target: ScMyo3
# How it was run: as §1
# [51] = molecular target: ScMyo5
# How it was run: as §1
# [52] = molecular target: ScNbp2
# How it was run: as §1
# [53] = molecular target: ScPex13
# How it was run: as §1
# [54] = molecular target: ScRvs167
# How it was run: as §1
# [55] = molecular target: ScSho1
# How it was run: as §1
# [56] = molecular target: ScSla1-D1-D2
# How it was run: as §1
# [57] = molecular target: ScSla1-D3
# How it was run: as §1
# [58] = molecular target: SpAbp1-D1
# How it was run: as §1
# [59] = molecular target: SpBbc1
# How it was run: as §1
# [60] = molecular target: SpBzz1-D1
# How it was run: as §1
# [61] = molecular target: SpBzz1-D2
# How it was run: as §1
# [62] = molecular target: SpCyk3
# How it was run: as §1
# [63] = molecular target: SpHof1
# How it was run: as §1
# [64] = molecular target: SpHof1-2
# How it was run: as §1
# [65] = molecular target: SpHof1-3
# How it was run: as §1
# [66] = molecular target: SpHse1
# How it was run: as §1
# [67] = molecular target: SpLsb1
# How it was run: as §1
# [68] = molecular target: SpLsb4
# How it was run: as §1
# [69] = molecular target: SpMyo1
# How it was run: as §1
# [70] = molecular target: SpNbp2
# How it was run: as §1
# [71] = molecular target: SpPex13
# How it was run: as §1
# [72] = molecular target: SpRvs167
# How it was run: as §1
# [73] = molecular target: SpSla1-D1-D2
# How it was run: as §1
# [74] = molecular target: SpSla1-D3
# How it was run: as §1
binder,measurement,setting,value
VKPRQLFPIPLNKVD,SPOT peptide array binding signal intensity,[1],5
same,SPOT peptide array binding signal intensity,[2],≤ 0
same,SPOT peptide array binding signal intensity,[3],14.5
same,SPOT peptide array binding signal intensity,[4],61
same,SPOT peptide array binding signal intensity,[5],40.5
same,SPOT peptide array binding signal intensity,[6],≤ 0
same,SPOT peptide array binding signal intensity,[7],23
same,SPOT peptide array binding signal intensity,[8],56.2
same,SPOT peptide array binding signal intensity,[9],60.5
same,SPOT peptide array binding signal intensity,[10],1600
same,SPOT peptide array binding signal intensity,[11],≤ 0
same,SPOT peptide array binding signal intensity,[12],1
same,SPOT peptide array binding signal intensity,[13],18
same,SPOT peptide array binding signal intensity,[14],5
same,SPOT peptide array binding signal intensity,[15],8
same,SPOT peptide array binding signal intensity,[16],1
same,SPOT peptide array binding signal intensity,[17],8.5
same,SPOT peptide array binding signal intensity,[18],98
same,SPOT peptide array binding signal intensity,[19],43
same,SPOT peptide array binding signal intensity,[20],9
same,SPOT peptide array binding signal intensity,[21],14
same,SPOT peptide array binding signal intensity,[22],110
same,SPOT peptide array binding signal intensity,[23],59
same,SPOT peptide array binding signal intensity,[24],≤ 0
same,SPOT peptide array binding signal intensity,[25],138
same,SPOT peptide array binding signal intensity,[26],2
same,SPOT peptide array binding signal intensity,[27],3.25
same,SPOT peptide array binding signal intensity,[28],0.5
same,SPOT peptide array binding signal intensity,[29],7
same,SPOT peptide array binding signal intensity,[30],1
DKSRPPRPPPKPLHL,SPOT peptide array binding signal intensity,[1],1130
same,SPOT peptide array binding signal intensity,[2],193
same,SPOT peptide array binding signal intensity,[3],≤ 0
same,SPOT peptide array binding signal intensity,[4],256
same,SPOT peptide array binding signal intensity,[5],134
same,SPOT peptide array binding signal intensity,[6],≤ 0
same,SPOT peptide array binding signal intensity,[7],0.5
same,SPOT peptide array binding signal intensity,[8],14.2
same,SPOT peptide array binding signal intensity,[9],≤ 0
same,SPOT peptide array binding signal intensity,[10],1.5
same,SPOT peptide array binding signal intensity,[11],15
same,SPOT peptide array binding signal intensity,[12],62.2
same,SPOT peptide array binding signal intensity,[13],62.5
same,SPOT peptide array binding signal intensity,[14],1.33
same,SPOT peptide array binding signal intensity,[15],250
same,SPOT peptide array binding signal intensity,[16],≤ 0
same,SPOT peptide array binding signal intensity,[17],9
same,SPOT peptide array binding signal intensity,[18],782
same,SPOT peptide array binding signal intensity,[19],1940
same,SPOT peptide array binding signal intensity,[20],334
same,SPOT peptide array binding signal intensity,[21],120
same,SPOT peptide array binding signal intensity,[22],2800
same,SPOT peptide array binding signal intensity,[23],578
same,SPOT peptide array binding signal intensity,[24],34.5
same,SPOT peptide array binding signal intensity,[25],≤ 0
same,SPOT peptide array binding signal intensity,[26],0.5
same,SPOT peptide array binding signal intensity,[27],63.2
same,SPOT peptide array binding signal intensity,[28],≤ 0
same,SPOT peptide array binding signal intensity,[29],471
same,SPOT peptide array binding signal intensity,[30],0.5
same,SPOT peptide array binding signal intensity,[31],56
same,SPOT peptide array binding signal intensity,[32],5.33
same,SPOT peptide array binding signal intensity,[33],2
same,SPOT peptide array binding signal intensity,[34],5.5
same,SPOT peptide array binding signal intensity,[35],458
same,SPOT peptide array binding signal intensity,[36],14.2
same,SPOT peptide array binding signal intensity,[37],516
same,SPOT peptide array binding signal intensity,[38],14.5
same,SPOT peptide array binding signal intensity,[39],≤ 0
same,SPOT peptide array binding signal intensity,[40],118
same,SPOT peptide array binding signal intensity,[41],3
same,SPOT peptide array binding signal intensity,[42],≤ 0
same,SPOT peptide array binding signal intensity,[43],≤ 0
same,SPOT peptide array binding signal intensity,[44],0.5
same,SPOT peptide array binding signal intensity,[45],≤ 0
same,SPOT peptide array binding signal intensity,[46],210
same,SPOT peptide array binding signal intensity,[47],≤ 0
same,SPOT peptide array binding signal intensity,[48],1660
same,SPOT peptide array binding signal intensity,[49],11
same,SPOT peptide array binding signal intensity,[50],170
same,SPOT peptide array binding signal intensity,[51],306
same,SPOT peptide array binding signal intensity,[52],244
same,SPOT peptide array binding signal intensity,[53],669
same,SPOT peptide array binding signal intensity,[54],47.7
same,SPOT peptide array binding signal intensity,[55],379
same,SPOT peptide array binding signal intensity,[56],83
same,SPOT peptide array binding signal intensity,[57],≤ 0
same,SPOT peptide array binding signal intensity,[58],1120
same,SPOT peptide array binding signal intensity,[59],≤ 0
same,SPOT peptide array binding signal intensity,[60],684
same,SPOT peptide array binding signal intensity,[61],1.5
same,SPOT peptide array binding signal intensity,[62],1
same,SPOT peptide array binding signal intensity,[63],≤ 0
same,SPOT peptide array binding signal intensity,[64],≤ 0
same,SPOT peptide array binding signal intensity,[65],90.8
same,SPOT peptide array binding signal intensity,[66],16.8
same,SPOT peptide array binding signal intensity,[67],362
same,SPOT peptide array binding signal intensity,[68],746
same,SPOT peptide array binding signal intensity,[69],466
same,SPOT peptide array binding signal intensity,[70],≤ 0
same,SPOT peptide array binding signal intensity,[71],≤ 0
same,SPOT peptide array binding signal intensity,[72],276
same,SPOT peptide array binding signal intensity,[73],≤ 0
same,SPOT peptide array binding signal intensity,[74],≤ 0
